Screening results from PubChem.
Rows were chosen to be rich in hits. Some 12% of all compounds tested hit in one or more screens of this group.
FMDV inh: foot and mouth disease virus antiviral activity; hit rate 1.2% among 410,000; Potency, µM (titrated, usually from 57.9 µM), without a hit: top-dose activity change, negative = inhibition, usual class: inhibitors; AID 1159524; FMDV antiviral cell-based qHTS; calls by dose curve; tested in HEK293T cells; note: read-out not given here; potency is the fitted concentration of half-maximal effect; % is set by controls: 0 for no effect and ±100 for the full control effect; nearly all actives have a fitted effect of over 45% in size
Cycloheximide cs: counter-screen hit for Shiga toxin inhibitors, cycloheximide; max response, %; cell reporter, cycloheximide protein synthesis inhibition counterscreen; hit rate 12% among 300,000; in the data active = max response mostly above about 13%, no sharp cut-off; inactive = mostly below about 14%; note: read at 38.3 µM for the half of the compounds with a filed dose; 0% is about no effect
Shiga toxin inh: blocks Shiga toxin action in Vero cells; Vero cells, Shiga toxin protein synthesis inhibition reporter; inhibition, % at 38.7 µM; hit rate 9.2% among 290,000; AID 2315; in the data active = inhibition mostly above about 28%, no sharp cut-off; inactive = mostly below about 43%; note: 0% is about no effect
Sm TGR inh: blocks Schistosoma mansoni thioredoxin glutathione reductase; purified TGR, DTNB reduction, TNB absorbance 405 nm; hit rate 3% among 360,000; AID 485364; Q962Y6; Potency, µM (top dose mostly 114 µM), for the others: top-dose activity change, negative = inhibition, actives largely listed as inhibitors; active = well fitted inhibition curve with a large enough effect; inconclusive = small, poorly fitted or top-dose-only effect; inactive = no such curve, though single readings can be large or run the other way; note: potency is the fitted concentration of half-maximal effect; % is set by controls: 0 for no effect and ±100 for the full control effect; nearly all actives have a fitted effect of over 60% in size
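First, TGR (20 nM dispensed) and NADPH were mixed with compound. Second, a 15 min room-temperature incubation followed. Third, further NADPH and then DTNB were added to start the reaction. Finally, TNB absorbance was monitored kinetically.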
The depositor's hits bear a star; [ ] = remark or other dose.

For CCOc1ccc(-c2nc(C#N)c(NCC3CCCO3)o2)cc1 (stereo not given) the results were FMDV inh 23.3%, Cycloheximide cs 12.8, Shiga toxin inh 28.0 and Sm TGR inh -5.3%.
Cc1cccc(C)c1N1C(=O)CC(N2CCSCC2)C1=O (stereo not given) was read as FMDV inh -19.1%, Cycloheximide cs -0.6, Shiga toxin inh 4.7 and Sm TGR inh 44.7µM*.
For Cc1ccc(C(=O)n2ncn(C)c2=S)cc1 the results were FMDV inh -8.6%, Cycloheximide cs -4.1, Shiga toxin inh 9.6 and Sm TGR inh 17.8µM*.
`O=[N+]([O-])c1cccc(-c2cn3ccccc3n2)c1` gave FMDV inh 28.7%, Cycloheximide cs -3.1, Shiga toxin inh 30.3 and Sm TGR inh 1.7%.
`COc1cc2nc(NCCC(C)C)n3nc(-c4ccccc4)nc3c2cc1OC` gave FMDV inh -13.6% and Sm TGR inh -5.4%.
`O=C(c1ccccc1)N1CCc2cc(CNS(=O)(=O)c3ccccc3Cl)ccc21` gave FMDV inh inconclusive and Sm TGR inh 0.6%.
For O=C(NC1CCCCC1)Sc1ccc(Cl)cc1 the results were FMDV inh 31.6µM*, Cycloheximide cs 14.8, Shiga toxin inh 63.1 and Sm TGR inh inconclusive.
`O=c1[nH]c2ccc(NC(=S)Nc3ccccc3Cl)cc2[nH]1` gave FMDV inh 0.0%, Cycloheximide cs 0.4, Shiga toxin inh 19.5 and Sm TGR inh 50.1µM*.
For COc1ccccc1CCNC(=O)C(=O)NCC(c1ccco1)S(=O)(=O)c1ccccc1 (stereo not given) the results were FMDV inh -28.1% and Sm TGR inh 35.5µM*.
`Cc1cc(Cl)ccc1OCCCC(=O)N1CCN(C(=O)c2ccco2)CC1` gave FMDV inh -22.6%, Cycloheximide cs -0.4, Shiga toxin inh 19.3 and Sm TGR inh 50.1µM*.
CCCCc1ccc(-c2nc(N)n[nH]2)cc1 was read as FMDV inh 57.9%, Cycloheximide cs 44.5*, Shiga toxin inh 77.8* and Sm TGR inh inconclusive.
For COc1cc(C=O)ccc1OS(=O)(=O)c1ccccc1[N+](=O)[O-] the results were FMDV inh 0.0%, Cycloheximide cs 22.3*, Shiga toxin inh 22.1 and Sm TGR inh -10.0%.
`O=C1/C(=C\c2cccs2)Sc2ccc3ccccc3c21` gave FMDV inh -22.2%, Cycloheximide cs 47.6*, Shiga toxin inh 84.3* and Sm TGR inh -6.4%.
`COc1cccc2cc(-c3nc4ccc(C)cc4[nH]3)c(=O)oc12` gave FMDV inh 45.1% and Sm TGR inh 14.4%.
COc1ccc(S(=O)(=O)NCCc2sc(-c3cccnc3)nc2C)cc1 was read as FMDV inh 38.5% and Sm TGR inh -26.0%.
Screening COc1cc(OC)nc(-n2ncc(Br)c(Br)c2=O)n1 returned FMDV inh 10µM*, Cycloheximide cs -8.5, Shiga toxin inh -24.1 and Sm TGR inh 1.78µM*.
`Cc1cccnc1NC(=O)/C=C/c1ccc2c(c1)OCO2` gave FMDV inh -9.5%, Cycloheximide cs 50.4*, Shiga toxin inh 85.0* and Sm TGR inh 5.3%.
COc1ccc(Cl)cc1-c1nc(-c2ccc(NC(=O)c3cccs3)cc2)no1 was read as FMDV inh 10.8%, Cycloheximide cs 85.2*, Shiga toxin inh 34.3* and Sm TGR inh -2.7%.
`COc1ccc(-c2ccc(SCC(=O)NCc3ccco3)nn2)cc1` gave FMDV inh 0.0%, Cycloheximide cs 16.9*, Shiga toxin inh 57.1* and Sm TGR inh -20.7%.
For COc1cc(Cl)c(C)cc1Nc1c2c(nc3ccccc13)CCC2 the results were FMDV inh inconclusive and Sm TGR inh 5.4%.
`Cc1ccc(Cn2c(C)c(CNCc3ccccc3F)c(C(=O)O)c2C)cc1` gave FMDV inh -22.8% and Sm TGR inh -6.9%.
For Cc1ccc2c(C(=O)CN3CCOCC3)c(C)[nH]c2c1 the results were FMDV inh 21.4%, Cycloheximide cs 7.2, Shiga toxin inh -4.7 and Sm TGR inh inconclusive.
Screening Cc1cccc(NC(=O)Cn2nc(C)c3nn(-c4ccc(Cl)cc4)c(C)c3c2=O)c1C returned FMDV inh -26.4% and Sm TGR inh 0.4%.
Screening COc1ccc2oc(=O)c(-c3nc4ccc(C)cc4[nH]3)cc2c1 returned FMDV inh 24.0% and Sm TGR inh -0.4%.
For CC1CC(C)CN(C(=O)c2cccc(S(=O)(=O)N(C)c3ccccc3)c2)C1 (stereo not given) the results were FMDV inh 0.0% and Sm TGR inh 1.1%.
Screening CCCCC[C@H](O)/C=C/C=C\CCCCCCCC(=O)O returned FMDV inh -14.4%[0.463 µM].
COc1cc(/C=C2/C(=O)NC(=O)N(c3ccccc3)C2=O)ccc1O was read as FMDV inh -22.0%, Cycloheximide cs -2.9, Shiga toxin inh -12.0 and Sm TGR inh inconclusive.
